# How the values were obtained:
# [1] = target: T1, Aspartate--tRNA(Asp/Asn) ligase (Mycobacterium tuberculosis (strain ATCC 25618 / H37Rv)) (UniProt P9WFW3); test: Assay for Asp RNA synthetase-1 from Mycobacterium tuberculosis; format: functional; parameters: scale not given: direction of the effect not stated beside the values; settings: 30 µM; further: in the data most compounds retested in dose-response had high values
# T1 sequence (whole entry): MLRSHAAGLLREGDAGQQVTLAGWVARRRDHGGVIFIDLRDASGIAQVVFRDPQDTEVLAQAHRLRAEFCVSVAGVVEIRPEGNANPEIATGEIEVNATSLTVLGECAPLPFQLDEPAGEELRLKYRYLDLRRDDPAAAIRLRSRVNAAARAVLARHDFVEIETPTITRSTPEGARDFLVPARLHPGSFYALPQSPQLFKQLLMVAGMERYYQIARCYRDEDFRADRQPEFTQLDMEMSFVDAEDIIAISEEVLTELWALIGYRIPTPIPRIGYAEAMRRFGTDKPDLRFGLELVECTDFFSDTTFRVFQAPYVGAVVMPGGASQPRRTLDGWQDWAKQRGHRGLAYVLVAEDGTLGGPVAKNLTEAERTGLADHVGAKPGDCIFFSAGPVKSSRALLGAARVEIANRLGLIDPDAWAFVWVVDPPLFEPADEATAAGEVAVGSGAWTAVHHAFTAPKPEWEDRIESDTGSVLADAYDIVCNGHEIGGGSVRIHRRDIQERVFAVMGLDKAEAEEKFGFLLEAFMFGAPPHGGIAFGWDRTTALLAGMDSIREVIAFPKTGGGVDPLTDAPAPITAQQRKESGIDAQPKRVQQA
# [2] = target: Shiga toxin 2 (Escherichia coli O157:H7) (UniProt P09385+P09386); test: E. coli 0.157:H7 Shiga Toxin SOP - stx2 screening assay; format: functional; parameters: scale not given: direction of the effect not stated beside the values; settings: 30 µM
SMILES,Percent Effect [1],Percent Effect [2]
Cc1ncsc1CCC(=O)NCc1cc2n(n1)CCN(C(=O)N(C)C)C2,-4.32%,-29.5%
CC(=O)N(Cc1ncc(C)o1)C1CCN(Cc2cccc(C#N)c2)C1 (stereo not drawn),0.127%,9.86%
CC(=O)N1[C@H](Cn2cncn2)C[C@@H]2CN(c3ccc(C)nn3)CC[C@@H]21,-1.81%,-4.03%
O=C(N[C@@H]1CN(c2ncccn2)C[C@@H]2CCCO[C@@H]21)c1cnccn1,4.51%,-15.4%
O=C(CSCC1CC1)N1CCCC(c2nccn2Cc2ccncc2)C1 (stereo not drawn),-7.86%,6.34%
Cc1cnn(CC2CN(Cc3nccn3C)CCO2)c1 (stereo not drawn),-3.32%,17.1%
CCCN(C(=O)c1ccccn1)c1nc2c(s1)CCc1c-2cnn1C,55.9%,-72.4%
Cc1ccc(NC2CCN(C(=O)Cc3ccc(C#N)cc3)CC2)nn1,4.2%,-11.6%
Cc1nc(C)n(CC2CCCN(CCc3ccccn3)C2)n1 (stereo not drawn),-0.8%,-46.3%
COc1ccc(CCN2CCN(C(=O)c3scnc3C)CC2)cc1,0.928%,0.201%
Cc1cc(CNc2cc(Cl)ccc2OCCS(C)(=O)=O)no1,-2.26%,-0.408%
Cc1ccc2c(ccn2CCC(=O)O)c1,0.776%,-8.69%
O=C(Nc1ncn(CC(=O)N2CCCCCC2)n1)C1CCCO1 (stereo not drawn),-0.233%,29.5%
COCCOc1ccc(NC(=O)C2CC(=O)N(C)C2)cn1 (stereo not drawn),3.77%,-88.5%
CS(=O)(=O)NC1CCCN(C(=O)NCc2cccnc2)C1 (stereo not drawn),-0.548%,26.7%
O=C(NCC(O)c1ccccc1Cl)c1cccc(-n2cnnn2)c1 (stereo not drawn),7.85%,2.65%
Cc1cnn(C2CN(CC(=O)NCc3ccccn3)C2)c1,5%,21.1%
Cc1ccccc1CNc1nc(O)cc(C2CC(=O)N(C)C2)n1 (stereo not drawn),-2.9%,0.153%
Cc1cncc(C2CCCN(C(=O)c3scnc3C)C2)n1 (stereo not drawn),-4.36%,-1.58%
CCN(C)c1ncnc2c1CCN(Cc1ccoc1)CC2,5.11%,-28.5%
Cc1ncc(CN(C)CC2CCCN2c2cccnn2)s1 (stereo not drawn),3.27%,9.48%
Cc1cc2cc(C(=O)N[C@@H]3CC[C@@H](N4CCOCC4)[C@@H]3O)ccc2o1,2.49%,4.91%
CCS(=O)(=O)N1CCC2(CCC2NC(=O)c2ccn(C)c2)CC1 (stereo not drawn),1.6%,9%
Cc1cc(C)c2cc(CNCc3ccccc3)c3nn(C)c(=O)n3c2c1,-2.43%,-0.711%
CC(=O)Nc1nc(CN2CCOC(Cn3cc(C)cn3)C2)cs1 (stereo not drawn),-1.93%,16.6%

SMILES,Percent Effect [1],Percent Effect [2]
CC(C)c1cc(NC(=O)CN2CCC(N3CCNC3=O)CC2)on1,0.0463%,-28.7%
Cc1nn(C)c2c(N3CCN(C(=O)c4ccccc4)CC3)ncnc12,0.348%,-28.7%
Cc1ccc(-c2nnc(CN3CCOC(Cn4cccn4)C3)o2)cc1 (stereo not drawn),-0.257%,-10.3%
COc1ncccc1CN1Cc2nnn(C)c2C(COCC2CC2)C1 (stereo not drawn),4.09%,-10.1%
CCn1c(C)nnc1CN(C)C1CCN(Cc2cnc(C)cn2)C1 (stereo not drawn),2.78%,-19%
O=C(CN(Cc1ccccc1)CC1CCOCC1)NC(=O)NC1CC1,0.182%,-31.8%
CCC(CO)NC(=O)c1ccc2ccc(N(C)CC3CC3)n2c1 (stereo not drawn),-2.57%,-33%
O=C1C(NCc2nnc3n2CCCC3)CCN1CC(F)(F)F (stereo not drawn),-0.389%,1.91%
CN1CCOC(CNC(=O)Cc2ccccc2F)C1 (stereo not drawn),-1.99%,-8.98%
CNCC(=O)N1CCCC(c2nccnc2Oc2cccc(F)c2)C1 (stereo not drawn),1.72%,4.34%
O=C1CC2(CCN(S(=O)(=O)c3cccs3)C2)CN1c1ccccc1 (stereo not drawn),3.64%,7.29%
Cc1ccc(CC(=O)N2CCc3nnc(N(C)C)cc3C2)cn1,0.322%,-40.7%
CO[C@@H]1CC[C@H]2[C@H]1OCCN2C(=O)COc1ccc(F)cc1,-2.58%,-2.38%
O=C(Cc1ccccn1)N1CCc2nc(-c3cnccn3)nc(O)c2C1,-2.49%,4.64%
N#Cc1ccc(N2CCN(C(=O)c3cc(C4CC4)[nH]n3)CC2)c(F)c1,-6.09%,-10.4%
Cn1cc(C(=O)N[C@@H]2CN(Cc3cccs3)[C@@H]3CCCO[C@@H]32)cn1,1.75%,-2.87%
Cc1nc(C)n(CC2CN(CCCOc3ccccc3C)CCO2)n1 (stereo not drawn),1.31%,4.82%
Cc1ccc(C(=O)N2CCC3(CC2)NC(=O)CC3c2ccccc2)cn1 (stereo not drawn),3.23%,-13.9%
O=C(c1ccc(F)cc1F)N1C[C@@H](O)[C@H](N2CCOCC2)C1,4.46%,-20.4%
O=C(CCc1cnn(-c2ccccc2)c1)N1CCCC(n2cccn2)C1 (stereo not drawn),-0.589%,26.2%
Cc1nc(N2CCCC2)nc2c1CCN(C(=O)C1CCCC1)CC2,0.726%,-9.64%
CS(=O)(=O)CCC(=O)Nc1cnn(-c2ccccc2Cl)c1,-3.18%,-52.3%
COc1cc(C(C)=O)ccc1OCC(=O)N(C)Cc1cnn(C)c1,-4.92%,0.928%
Clc1snnc1CN1CCCCC1Cn1cncn1 (stereo not drawn),-1.89%,-12%
NCC(=O)N1CCCC(c2cncc(Nc3ncccn3)n2)C1 (stereo not drawn),1.44%,1.91%

SMILES,Percent Effect [1],Percent Effect [2]
O=C(Cc1ccc2c(c1)OCO2)N1CCCN(c2ccccc2)CC1,3.17%,3.72%
CCS(=O)(=O)N1CCC2(CC(=O)N(c3cccc(C)c3)C2)C1 (stereo not drawn),2.82%,-11.5%
CC(C)CC(=O)N1CCCn2cnc(CN3CCCC3=O)c2C1,-3.68%,-15.8%
Cn1cc(CN2CCn3c(CNC(=O)c4cccn4C)cnc3C2)cn1,12.8%,-22.6%
COC(=O)C(c1cc(F)ccc1F)N(C)C(=O)c1cccnc1O (stereo not drawn),-4.32%,8.11%
Cc1ccc(NS(=O)(=O)CC2=NC(=O)n3cccc3C2=O)cc1,-1.02%,-73.8%
O=C(Cc1ccc2c(c1)CCO2)N1CCCCC1Cn1cccn1 (stereo not drawn),-2.75%,-6.84%
Cc1nnc(N2CCC(CS(N)(=O)=O)CC2)c(C#N)c1C,6.31%,21.6%
CN(Cc1cccc(F)c1)S(=O)(=O)N1CCOCC1,-3.02%,3.45%
Cc1ncsc1C(=O)NC1CCN(CC(=O)N(C)C(C)(C)C#N)CC1,-2.42%,25.4%
Cc1cccc(-n2cc(C(=O)N3CCCC(n4cccn4)C3)nn2)c1 (stereo not drawn),1.99%,-13.8%
CN1[C@H](CN2CCCC2)C[C@@H]2CN(C(=O)Cc3cccs3)CC[C@@H]21,3.89%,-16%
CC(C)N1CCCC2(CCN(C(=O)CCCn3ccnc3)C2)C1=O (stereo not drawn),-5.64%,15.9%
Cn1cc(N2CC3(CCN(S(=O)(=O)C4CC4)C3)CC2=O)cn1 (stereo not drawn),-0.32%,-17.6%
CC(=O)N(C)CC(=O)Nc1cccc(N2CCN(CC3CC3)CC2)c1,7.12%,-14.8%
O=C(NCC(O)c1ccc(F)c(F)c1)c1cccnc1O (stereo not drawn),2.78%,-4.45%
Cn1cnc2c1CCN(CCCc1ccccc1)C2,1.13%,1.04%
O=S(=O)(N(Cc1ccccn1)C1CC1)N1CCCC1c1ccco1 (stereo not drawn),2.62%,-10.3%
N#Cc1cc(NC(=O)c2ccsc2)ccc1N1CCC(O)CC1,3.33%,-57.5%
Cc1cnn(CC2CN(c3ncnc4ccccc34)CCO2)c1 (stereo not drawn),-7%,6.94%
Cc1ccc(C2C3=C(COC3=O)Nc3[nH]nc(C)c32)cc1C (stereo not drawn),-4.73%,-11.4%
CCc1nnc(CN2CCCC(c3cc(C(F)(F)F)[nH]n3)C2)o1 (stereo not drawn),1.01%,-4.16%
Cc1nc2ccccc2nc1CN1CCCC1c1c(C)nn(C)c1C (stereo not drawn),-5.6%,-18.4%
CC(C)OCCN(C)C(C)c1cccc(S(N)(=O)=O)c1 (stereo not drawn),-3.29%,-16.4%

# From ChEMBL document CHEMBL3988442, “University of Dundee, Small-Polar-MMV Screening Library” (2021)
